# Laboratory results: article PMC11006913
# Positions count from the first letter of the chain named.
# How the values were obtained:
# Test in all cases: PBM; 200 nM protein, PBS
# Settings in all cases: dsDNA, one strand shown
# VENTX = biological target: T1, VENTX (Homo sapiens, UniProt O95231 78-163)
# T1 sequence: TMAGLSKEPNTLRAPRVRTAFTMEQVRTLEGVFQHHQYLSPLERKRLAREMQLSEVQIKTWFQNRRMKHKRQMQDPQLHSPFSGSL
# HOXA7 [1] = biological target: HOXA7 (Homo sapiens, UniProt P31268 116-202)
# PAX4 [2] = biological target: T2, PAX4 (Homo sapiens, UniProt O43316 9-242, R200K)
# T2 sequence: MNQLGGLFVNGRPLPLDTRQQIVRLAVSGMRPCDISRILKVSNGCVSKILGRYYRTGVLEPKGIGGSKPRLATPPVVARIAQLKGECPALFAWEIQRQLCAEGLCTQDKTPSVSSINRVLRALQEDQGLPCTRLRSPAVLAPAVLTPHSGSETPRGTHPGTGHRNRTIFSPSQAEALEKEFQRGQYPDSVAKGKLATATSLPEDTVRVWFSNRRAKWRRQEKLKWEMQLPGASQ
# PAX4 [3] = biological target: T3, PAX4 (Homo sapiens, UniProt O43316 9-242)
# T3 sequence: T2 sequence with K192R
# HOXA2 [4] = biological target: HOXA2 (Homo sapiens, UniProt O43364 129-215, R185K)
# Sequence of HOXA2 (Homo sapiens, UniProt O43364 129-215, R185K) (O43364 129-215 R185K): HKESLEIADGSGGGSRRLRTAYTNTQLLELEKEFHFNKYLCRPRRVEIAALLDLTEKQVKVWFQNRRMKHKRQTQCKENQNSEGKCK
# HOXC10 [5] = biological target: HOXC10 (Homo sapiens, UniProt Q9NYD6 254-340, K271E)
# Sequence of HOXC10 (Homo sapiens, UniProt Q9NYD6 254-340, K271E) (Q9NYD6 254-340 K271E): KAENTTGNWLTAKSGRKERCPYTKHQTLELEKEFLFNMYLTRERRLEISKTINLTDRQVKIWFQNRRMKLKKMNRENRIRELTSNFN
# VAX1 = VAX1 (Homo sapiens, UniProt Q5SQQ9 86-172)
# Sequence of VAX1 (Q5SQQ9 86-172): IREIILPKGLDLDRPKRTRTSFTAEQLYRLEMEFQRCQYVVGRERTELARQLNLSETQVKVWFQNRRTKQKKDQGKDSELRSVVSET
# PAX4 [6] = biological target: T4, PAX4 (Homo sapiens, UniProt O43316 9-242, R227W)
# T4 sequence: T2 sequence with K192R, R219W
# HOXA2 [7] = biological target: HOXA2 (Homo sapiens, UniProt O43364 129-215, Y150S)
# Sequence of HOXA2 (Homo sapiens, UniProt O43364 129-215, Y150S) (O43364 129-215 Y150S): as the sequence (O43364 129-215 R185K) above, with Y22S, K57R counted along it
# HOXA7 [8] = biological target: HOXA7 (Homo sapiens, UniProt P31268 116-202, W177C)
# Sequence of HOXA7 (Homo sapiens, UniProt P31268 116-202, W177C) (P31268 116-202 W177C): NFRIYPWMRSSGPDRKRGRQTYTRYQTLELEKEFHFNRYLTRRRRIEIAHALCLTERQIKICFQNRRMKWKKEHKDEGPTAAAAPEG
# HOXA2 [9] = biological target: HOXA2 (Homo sapiens, UniProt O43364 129-215)
# Sequence of HOXA2 (Homo sapiens, UniProt O43364 129-215) (O43364 129-215): as the sequence (O43364 129-215 R185K) above, with K57R counted along it
# HOXB6 = HOXB6 (Homo sapiens, UniProt P17509 132-218)
# Sequence of HOXB6 (P17509 132-218): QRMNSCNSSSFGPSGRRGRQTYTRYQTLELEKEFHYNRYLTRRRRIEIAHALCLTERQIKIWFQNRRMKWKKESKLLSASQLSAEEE
# HOXC10 [10] = biological target: HOXC10 (Homo sapiens, UniProt Q9NYD6 254-340)
# Sequence of HOXC10 (Homo sapiens, UniProt Q9NYD6 254-340) (Q9NYD6 254-340): as the sequence (Q9NYD6 254-340 K271E) above, with E18K counted along it
# HOXB9 [11] = biological target: HOXB9 (Homo sapiens, UniProt P17482 171-250, T197M)
# Sequence of HOXB9 (Homo sapiens, UniProt P17482 171-250, T197M) (P17482 171-250 T197M): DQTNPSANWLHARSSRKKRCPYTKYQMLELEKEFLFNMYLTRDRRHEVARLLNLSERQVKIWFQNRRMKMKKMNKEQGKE
# HOXC9 [12] = biological target: HOXC9 (Homo sapiens, UniProt P31274 178-260, K195R)
# Sequence of HOXC9 (Homo sapiens, UniProt P31274 178-260, K195R) (P31274 178-260 K195R): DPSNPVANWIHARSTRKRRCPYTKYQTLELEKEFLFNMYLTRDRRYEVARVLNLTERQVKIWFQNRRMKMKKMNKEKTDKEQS
# HOXC9 [13] = biological target: HOXC9 (Homo sapiens, UniProt P31274 178-260)
# Sequence of HOXC9 (Homo sapiens, UniProt P31274 178-260) (P31274 178-260): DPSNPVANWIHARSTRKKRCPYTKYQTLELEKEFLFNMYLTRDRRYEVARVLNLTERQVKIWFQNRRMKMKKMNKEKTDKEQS
# HOXC9 [14] = biological target: HOXC9 (Homo sapiens, UniProt P31274 178-260, R193K)
# Sequence of HOXC9 (Homo sapiens, UniProt P31274 178-260, R193K) (P31274 178-260 R193K): as the sequence (P31274 178-260) above, with R16K counted along it
# HOXB9 [15] = biological target: HOXB9 (Homo sapiens, UniProt P17482 171-250, R186Q)
# Sequence of HOXB9 (Homo sapiens, UniProt P17482 171-250, R186Q) (P17482 171-250 R186Q): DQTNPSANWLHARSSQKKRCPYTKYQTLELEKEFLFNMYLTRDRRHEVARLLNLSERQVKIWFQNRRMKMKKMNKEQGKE
# HOXC9 [16] = biological target: HOXC9 (Homo sapiens, UniProt P31274 178-260, R222W)
# Sequence of HOXC9 (Homo sapiens, UniProt P31274 178-260, R222W) (P31274 178-260 R222W): as the sequence (P31274 178-260) above, with R45W counted along it
# Sequence of HOXA7 (Homo sapiens, UniProt P31268 116-202) (P31268 116-202): as the sequence (P31268 116-202 W177C) above, with C62W counted along it
sequence,measurement,setting,value
CCTAATTA,binding signal,VENTX,"13 upbm affinity estimate (log intensity, higher = more binding, comparable within an allelic series)"
same,binding signal,HOXA7 [1],"11.8 upbm affinity estimate (log intensity, higher = more binding, comparable within an allelic series)"
same,binding signal,PAX4 [2],"12.1 upbm affinity estimate (log intensity, higher = more binding, comparable within an allelic series)"
same,binding signal,PAX4 [3],"12.6 upbm affinity estimate (log intensity, higher = more binding, comparable within an allelic series)"
same,binding signal,HOXA2 [4],"13.8 upbm affinity estimate (log intensity, higher = more binding, comparable within an allelic series)"
same,binding signal,HOXC10 [5],"11.8 upbm affinity estimate (log intensity, higher = more binding, comparable within an allelic series)"
same,binding signal,VAX1,"13.8 upbm affinity estimate (log intensity, higher = more binding, comparable within an allelic series)"
same,binding signal,PAX4 [6],"11.2 upbm affinity estimate (log intensity, higher = more binding, comparable within an allelic series)"
same,binding signal,HOXA2 [7],"10.8 upbm affinity estimate (log intensity, higher = more binding, comparable within an allelic series)"
same,binding signal,HOXA7 [8],"8.85 upbm affinity estimate (log intensity, higher = more binding, comparable within an allelic series)"
same,binding signal,HOXA2 [9],"13.2 upbm affinity estimate (log intensity, higher = more binding, comparable within an allelic series)"
same,binding signal,HOXB6,"12.1 upbm affinity estimate (log intensity, higher = more binding, comparable within an allelic series)"
CAATTAAG,binding signal,VENTX,"12.5 upbm affinity estimate (log intensity, higher = more binding, comparable within an allelic series)"
same,binding signal,HOXA7 [1],"11.5 upbm affinity estimate (log intensity, higher = more binding, comparable within an allelic series)"
same,binding signal,HOXA2 [4],"13 upbm affinity estimate (log intensity, higher = more binding, comparable within an allelic series)"
same,binding signal,VAX1,"13 upbm affinity estimate (log intensity, higher = more binding, comparable within an allelic series)"
same,binding signal,HOXA2 [7],"10.7 upbm affinity estimate (log intensity, higher = more binding, comparable within an allelic series)"
same,binding signal,HOXA7 [8],"8.83 upbm affinity estimate (log intensity, higher = more binding, comparable within an allelic series)"
same,binding signal,HOXA2 [9],"12.2 upbm affinity estimate (log intensity, higher = more binding, comparable within an allelic series)"
same,binding signal,HOXB6,"11.8 upbm affinity estimate (log intensity, higher = more binding, comparable within an allelic series)"
CCCCGGCG,binding signal,HOXC10 [10],"9.87 upbm affinity estimate (log intensity, higher = more binding, comparable within an allelic series)"
same,binding signal,HOXC10 [5],"10 upbm affinity estimate (log intensity, higher = more binding, comparable within an allelic series)"
same,binding signal,HOXB6,"9 upbm affinity estimate (log intensity, higher = more binding, comparable within an allelic series)"
TAATTGCA,binding signal,HOXB9 [11],"10.2 upbm affinity estimate (log intensity, higher = more binding, comparable within an allelic series)"
same,binding signal,HOXA7 [1],"11.6 upbm affinity estimate (log intensity, higher = more binding, comparable within an allelic series)"
same,binding signal,HOXA2 [4],"13.4 upbm affinity estimate (log intensity, higher = more binding, comparable within an allelic series)"
same,binding signal,HOXC10 [5],"11.8 upbm affinity estimate (log intensity, higher = more binding, comparable within an allelic series)"
same,binding signal,HOXA2 [7],"11 upbm affinity estimate (log intensity, higher = more binding, comparable within an allelic series)"
same,binding signal,HOXA7 [8],"8.79 upbm affinity estimate (log intensity, higher = more binding, comparable within an allelic series)"
same,binding signal,HOXA2 [9],"12.3 upbm affinity estimate (log intensity, higher = more binding, comparable within an allelic series)"
same,binding signal,HOXB6,"12.1 upbm affinity estimate (log intensity, higher = more binding, comparable within an allelic series)"
AACAATTA,binding signal,HOXA7 [1],"11.2 upbm affinity estimate (log intensity, higher = more binding, comparable within an allelic series)"
same,binding signal,HOXA7 [8],"8.96 upbm affinity estimate (log intensity, higher = more binding, comparable within an allelic series)"
TAATTAGA,binding signal,HOXB9 [11],"10.1 upbm affinity estimate (log intensity, higher = more binding, comparable within an allelic series)"
same,binding signal,VENTX,"13 upbm affinity estimate (log intensity, higher = more binding, comparable within an allelic series)"
same,binding signal,HOXA7 [1],"11.5 upbm affinity estimate (log intensity, higher = more binding, comparable within an allelic series)"
same,binding signal,PAX4 [2],"12.2 upbm affinity estimate (log intensity, higher = more binding, comparable within an allelic series)"
same,binding signal,PAX4 [3],"12.8 upbm affinity estimate (log intensity, higher = more binding, comparable within an allelic series)"
same,binding signal,HOXA2 [4],"13.9 upbm affinity estimate (log intensity, higher = more binding, comparable within an allelic series)"
same,binding signal,HOXC10 [5],"11.8 upbm affinity estimate (log intensity, higher = more binding, comparable within an allelic series)"
same,binding signal,VAX1,"13.8 upbm affinity estimate (log intensity, higher = more binding, comparable within an allelic series)"
same,binding signal,PAX4 [6],"11.5 upbm affinity estimate (log intensity, higher = more binding, comparable within an allelic series)"
same,binding signal,HOXA2 [7],"11 upbm affinity estimate (log intensity, higher = more binding, comparable within an allelic series)"
same,binding signal,HOXA7 [8],"8.87 upbm affinity estimate (log intensity, higher = more binding, comparable within an allelic series)"
same,binding signal,HOXA2 [9],"13.1 upbm affinity estimate (log intensity, higher = more binding, comparable within an allelic series)"
same,binding signal,HOXB6,"12 upbm affinity estimate (log intensity, higher = more binding, comparable within an allelic series)"
CAATTAAC,binding signal,HOXB9 [11],"9.98 upbm affinity estimate (log intensity, higher = more binding, comparable within an allelic series)"
same,binding signal,HOXC9 [12],"12.5 upbm affinity estimate (log intensity, higher = more binding, comparable within an allelic series)"
same,binding signal,VENTX,"12.8 upbm affinity estimate (log intensity, higher = more binding, comparable within an allelic series)"
same,binding signal,HOXA7 [1],"11.5 upbm affinity estimate (log intensity, higher = more binding, comparable within an allelic series)"
same,binding signal,PAX4 [2],"11.5 upbm affinity estimate (log intensity, higher = more binding, comparable within an allelic series)"
same,binding signal,PAX4 [3],"12.1 upbm affinity estimate (log intensity, higher = more binding, comparable within an allelic series)"
same,binding signal,HOXC9 [13],"12.6 upbm affinity estimate (log intensity, higher = more binding, comparable within an allelic series)"
same,binding signal,HOXC9 [14],"12.5 upbm affinity estimate (log intensity, higher = more binding, comparable within an allelic series)"
same,binding signal,HOXA2 [4],"13.3 upbm affinity estimate (log intensity, higher = more binding, comparable within an allelic series)"
same,binding signal,HOXC10 [5],"11.8 upbm affinity estimate (log intensity, higher = more binding, comparable within an allelic series)"
same,binding signal,VAX1,"13 upbm affinity estimate (log intensity, higher = more binding, comparable within an allelic series)"
same,binding signal,HOXB9 [15],"11.4 upbm affinity estimate (log intensity, higher = more binding, comparable within an allelic series)"
same,binding signal,HOXC9 [16],"10.9 upbm affinity estimate (log intensity, higher = more binding, comparable within an allelic series)"
same,binding signal,PAX4 [6],"10.8 upbm affinity estimate (log intensity, higher = more binding, comparable within an allelic series)"
same,binding signal,HOXA2 [7],"10.8 upbm affinity estimate (log intensity, higher = more binding, comparable within an allelic series)"
same,binding signal,HOXA7 [8],"8.75 upbm affinity estimate (log intensity, higher = more binding, comparable within an allelic series)"
same,binding signal,HOXA2 [9],"12.3 upbm affinity estimate (log intensity, higher = more binding, comparable within an allelic series)"
same,binding signal,HOXB6,"12 upbm affinity estimate (log intensity, higher = more binding, comparable within an allelic series)"
